In the OligoGym collection:

What follows are sequences tested against PGLYRP2 (assay: pooled miR-30 sensor sort-seq; sequence = guide strand). Conditions: shRNA.
Further: reference of the scale not given here.

Row | Sequence | sensor-assay potency score (higher = more potent)
1 | TTGGACATCTGGACAGCCTTTT | -0.831
2 | TTCTCGTACGTCATGTCGGGCC | -0.387
3 | TTAACAGAGATGCCTTGGGGTC | -1.41
4 | ATCTGCAGTGGTGACATCTGGA | -0.549
5 | TTCTGCCGTCGGAAGTTGCTGC | -0.417
6 | TTTTGTAGCATCTGGAGTGTTG | -0.0388
7 | TCGTACACGTAGCCGTCCGAGC | -1.66
8 | TTGGCTCATGCACTGAAGCTGG | -0.819
9 | TAGCAATCCGAGTAGGATCCAG | -0.509
10 | TAGTCTCCAAGGATGACCCCAT | -0.15

Each sequence was assayed against PGR in the same assay as above. Conditions: shRNA.

Row | Sequence | sensor-assay potency score (higher = more potent)
11 | TTGACTTCGTAGCCCTTCCAAA | -1.29
12 | TTGAAGCTTGACAAACTCCTGT | 0.608
13 | TTGATTAAGACTTGTCAGCAAA | -0.954
14 | TGTAAGTTGATAGAAACGCTGT | 0.269
15 | TTGTGTTGTCATGTCCTGCATA | -0.728
16 | TAACTTCAGACATCATTTCTGG | -0.00174
17 | TTCGTCTTCCAGCAGCTGCCGA | -0.877
18 | TAGTTGATTAAGACTTGTCAGC | -0.703
19 | TTCTTGGCTAACTTGAAGCTTG | -0.748
20 | TTGTTTGACAAGATCATGCAAG | -0.044
21 | TAAGTTGATAGAAACGCTGTGA | 0.39
22 | TCAACTGTATGTCTTGACCTGG | -0.016
